Results on 16 compounds are retold here after PubChem BioAssay.

Calls of active or inactive are those of the source.

For assay [1], the target named is Albumin (Bos taurus) (UniProt P02769). As to the kind of experiment: bovine serum albumin binders on microarray, profiling panel, artefact control for SMM control protein annotation, biochemical, small-molecule microarray, Alexa647 label, 635/667 nm fluorescence (AID 1118).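 Further: score merges 667 nm emission intensity and signal-to-noise per printed compound spot.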 The note with it: BSA-A647 binding, fluorescence 635 nm, higher = more signal.
Assay [2] in a line: small-molecule microarray binders of probe aXIP, primary screen, biochemical, NeuroSMM set, 635/667 nm fluorescence (AID 1119).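 Further: probe is the protein aXip251-270 applied at 1 µg/mL to compound-printed slides; binding of probe to printed compounds measured as 667 nm fluorescence plus signal to noise.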 The note with it: higher = more signal, called active from +8 up or from −8 down.
Assay [3] can be described thus: small-molecule binders of probe aNOTCH3, primary screen, biochemical, small-molecule microarray, 635/667 nm fluorescence (AID 1120).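 Further: probe is a biotin-tagged antibody raised against NOTCH3 rather than NOTCH3 protein; score merges spot fluorescence near 667 nm with spot signal to noise.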 The note with it: higher = more signal.
Assay [4] in a line: small-molecule binders of probe aNOTCH2, primary screen, biochemical, small-molecule microarray, 635/667 nm fluorescence (AID 1121).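 Further: score merges feature fluorescence read at 667 nm with its signal to noise.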 The settings on record: higher = more signal.
Assay [5] addresses Carbonic anhydrase 2 (Homo sapiens) (UniProt P00918). As to the kind of experiment: CAII small-molecule binders, profiling panel, biochemical, small-molecule microarray, Alexa647-labelled CAII (AID 1122). The note with it: CAII-A647 binding fluorescence, higher = more signal.
Assay [6] in a line: COS7 lysate on small-molecule microarray, probe aHis, 635 nm (AID 1123).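 Further: z-score combines 667nm fluorescence intensity with signal-to-noise per printed compound spot.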 The note with it: COS7 cell lysate, fluorescence, higher = more signal.
The nature of assay [7]: compound binding in COS7 lysate, probe aLAP1, primary screen, cell lysate, small-molecule microarray (AID 1124).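 Further: lysate comes from COS7 cells expressing LAP1 and is applied at 0.3 µg/mL; score merges spot fluorescence near 667 nm with signal-to-noise over triplicate slides.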 The note with it: probe aLAP1, fluorescence, higher = more signal.
In assay [8] the test system is Sam68 (KHDRBS1). As to the kind of experiment: Sam68 small-molecule binders, primary screen, biochemical, small-molecule microarray, 635 nm fluorescence (AID 1125).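 Further: score merges 667 nm channel intensity with signal to noise over triplicate slides.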 The note with it: small-molecule microarray binding, higher = more signal.
In assay [9] the test system is Chordin-like protein 2 (CHRDL2). As to the kind of experiment: CHRDL2 small-molecule binders, primary screen, biochemical, small-molecule microarray, 635 nm fluorescence (AID 1126).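 Further: printed compound slides probed with Chrdl2 protein at 4 µg/mL for 1 h at 4 C; score merges 667 nm emission intensity with signal to noise over three replicate slides.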 The note with it: small-molecule microarray binding, fluorescence 635 nm; higher = more signal.
The target of assay [10] is Concanavalin-A (Canavalia ensiformis) (UniProt P02866). As to the kind of experiment: ConA small-molecule binders, primary screen, artefact control for SMM control protein annotation, biochemical, small-molecule microarray, Alexa647 label, 635 nm (AID 1127).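 Further: z combines 667 nm emission intensity with signal-to-noise across three replicate slides.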 The settings on record: ConA-A647 binding fluorescence, higher = more signal.
Sequence of Concanavalin-A (Canavalia ensiformis) (P02866 whole entry, looked up): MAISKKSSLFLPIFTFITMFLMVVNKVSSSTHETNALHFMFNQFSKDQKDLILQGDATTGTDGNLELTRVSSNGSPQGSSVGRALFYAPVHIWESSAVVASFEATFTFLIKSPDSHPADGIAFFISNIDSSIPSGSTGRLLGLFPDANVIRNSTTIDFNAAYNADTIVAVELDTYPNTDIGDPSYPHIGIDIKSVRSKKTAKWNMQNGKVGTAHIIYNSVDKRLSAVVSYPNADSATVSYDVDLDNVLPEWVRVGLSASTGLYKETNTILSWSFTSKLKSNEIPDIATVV

Sequence of Albumin (Bos taurus) (P02769 whole entry, looked up): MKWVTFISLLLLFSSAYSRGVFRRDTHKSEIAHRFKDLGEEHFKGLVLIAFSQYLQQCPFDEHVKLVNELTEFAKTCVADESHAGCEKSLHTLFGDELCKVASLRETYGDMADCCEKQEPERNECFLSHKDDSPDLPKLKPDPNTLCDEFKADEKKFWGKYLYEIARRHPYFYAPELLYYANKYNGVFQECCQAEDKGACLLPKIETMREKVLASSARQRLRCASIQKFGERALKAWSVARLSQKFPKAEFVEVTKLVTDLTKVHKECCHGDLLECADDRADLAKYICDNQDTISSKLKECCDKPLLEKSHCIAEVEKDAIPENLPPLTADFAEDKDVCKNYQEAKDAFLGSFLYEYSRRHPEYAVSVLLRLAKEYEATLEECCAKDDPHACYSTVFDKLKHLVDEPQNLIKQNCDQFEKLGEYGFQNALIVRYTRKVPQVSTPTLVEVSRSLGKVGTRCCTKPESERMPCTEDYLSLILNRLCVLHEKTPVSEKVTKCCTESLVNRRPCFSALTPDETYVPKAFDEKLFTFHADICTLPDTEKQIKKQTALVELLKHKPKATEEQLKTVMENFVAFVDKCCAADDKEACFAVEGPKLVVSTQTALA

With `COCCOC(=O)N1C(=O)[C@@]2(c3cc(C#CCC(C(=O)OC)C(=O)OC)ccc31)[C@H](C(N)=O)[C@H]1C(=O)O[C@H](c3ccccc3)[C@H](c3ccccc3)N1[C@@H]2c1ccc(O)cc1`, the composite z-score was 0.751 in assay [1]; 0.104 in [3]; -0.0282 in assay [4]; 0.407 in assay [5]; 1.97 in assay [6]; 0.134 in assay [7]. Further, the composite z-score in assay [8] stood at 1.3; in [9] it was 0.778; in [10], 0.951. Moreover, the composite Z-score in [2] was -0.642 (inactive).
In the case of `C[N+](C)(C)CCCC[C@@H]1NC(=O)[C@H]2C[C@@H](C(=O)NCCCCCNC(=O)CS)[C@@H](c3cccc(OCCO)c3)N2C1=O`, the composite z-score in assay [1] is 0.479; in [3], -0.0881; in assay [4], -0.115; in assay [5], 0.69; in assay [6], 1.63; in assay [7], 0.985. Besides, the composite z-score in assay [8] turned out to be 0.165; in [9], 0.245; in assay [10], 0.896. The composite Z-score in [2] is 0.518 (inactive).
Take `CN(C)CCCNC(=O)[C@@]1(Cc2ccccc2I)c2ccccc2C(=O)N(C2CCCCC2)[C@H]1c1ccc(CO)cc1`: the composite z-score came to 0.33 in [1]; 0.417 in [3]; 0.227 in [4]; 0.443 in assay [5]; 1.57 in assay [6]; 0.653 in assay [7]. The figures for the composite z-score in assay [8], in assay [9] and in assay [10] were 1.31, -0.0713 and 1.16, respectively. In addition, the composite Z-score in assay [2] was 0.56 (inactive).
`COC(=O)[C@H](Cc1ccc(O)cc1)N[C@@H](/C=C/C1CC1)[C@H](O)Cc1ccccc1`: the composite z-score in assay [1] was -0.394; in assay [3], -0.127; in [4], -0.172; in assay [5], -0.231; in assay [6], -0.635; in assay [7] it was -0.125. Besides, the values for the composite z-score in assay [8], in assay [9] and in [10] were 0.0476, 0.202 and -0.407, respectively. For the same compound, the composite Z-score in [2] was -0.414 (inactive).
Consider `COc1ccc([Si](C)(C)[C@@H]2[C@@H](CC(=O)N(CCO)Cc3ccccc3)O[C@]3(C(=O)N(Cc4ccc(N5C(=O)c6cccc7cccc5c67)cc4)c4ccccc43)[C@H]2C)cc1`, for which the composite z-score in [1] was -0.806; in assay [3], 0.0496; in assay [4], -0.126; in assay [5], 0.283; in assay [6] it was 1.12; in assay [7] it was 0.284. The composite z-score was found to be 0.956 in assay [8], 0.307 in assay [9] and 1.12 in [10]. Also, the composite Z-score in [2] was 0.267 (inactive).
In the case of `CN1C(=O)C2C=CC(C(O)c3ccc(-c4ccccc4)s3)N(NC(=O)OC(C)(C)C)C2C1=O` (stereo not given), the composite z-score came out at 0.886 in assay [1]; 0.435 in assay [3]; 0.164 in [4]; 0.689 in assay [5]; 1.65 in assay [6]; 0.714 in assay [7]. The results for the composite z-score in [8], in assay [9] and in assay [10] were 1.23, 0.0094 and 0.996, respectively. Further, the composite Z-score in assay [2] was 0.43 (inactive).
Regarding `C[C@@H]1NC(=O)C([C@@H](C)OCc2ccccc2)NC(=O)[C@@]23C(=O)N[C@@H](Cc4ccccc4)C2[C@H](C)[C@@]2(C)O[C@H]2C3/C=C/C/C=C\CNC1=O` (stereo not given in full), the composite z-score was -1.17 in assay [1]; -0.222 in assay [3]; -0.125 in [4]; 0.61 in [5]; -0.13 in assay [6]; 0.0711 in [7]. Moreover, the composite z-score was -0.503 in assay [8], 0.209 in assay [9] and -0.928 in [10]. The composite Z-score in assay [2] was 2.08 (inactive).
On to `O=C1[C@@H]2[C@@H](CC(COc3ccccc3)=C([C@H](O)CCc3ccccc3)[C@@H]2CO)C(=O)N1Cc1ccccc1`, for which the composite z-score in assay [1] was 0.574; in assay [3], 0.15; in assay [4] it was -0.148; in assay [5], 0.42; in [6], 1.05; in [7] it was 0.424. For the same compound, the values for the composite z-score in [8], in assay [9] and in assay [10] were 0.582, 0.249 and 0.929, respectively. Also, the composite Z-score in [2] was 0.356 (inactive).
For `C=CCNC(=O)[C@H]1[C@@H]2C(=O)O[C@@H](c3ccccc3)[C@@H](c3ccccc3)N2[C@@H](c2ccc(OCCO)cc2)[C@]12C(=O)Nc1ccccc12`, the composite z-score was 0.989 in assay [1]; -0.261 in [3]; -0.0877 in assay [4]; 0.74 in assay [5]; 2.7 in assay [6]; 1.15 in assay [7]. The composite z-score is 1.29 in assay [8], -0.832 in assay [9] and 1.13 in [10]. For the same compound, in assay [2], the composite Z-score was 1.76 (inactive).
Take `CC(C)(C)OC(=O)CC[C@]1(C(=O)NCC(O)CO)N=C(c2ccc(OCCCO)cc2)O[C@H]1c1ccccc1N=[N+]=[N-]` (stereo not given in full): the composite z-score in [1] was 1.02; in [3] it was 0.163; in assay [4], 0.149; in assay [5], 0.719; in [6], 3.53; in [7], 1.03. The composite z-score in [8] amounted to 0.723; in assay [9], 0.0058; in [10], 0.715. The composite Z-score in [2] is 1.33 (inactive).
`CC(=O)OCC1C2CC[C@H]3C(OCc4ccc(F)cc4C(F)(F)F)OC[C@]4(C)[C@H]3C2=C(CN4C(=O)OC(C)(C)C)[C@H](C)C1COC(C)=O` (stereo not given in full): the composite z-score was 0.349 in assay [1]; 0.16 in assay [3]; 0.117 in assay [4]; 0.807 in assay [5]; 0.826 in assay [6]; 0.95 in assay [7]. In addition, the results for the composite z-score in assay [8], in assay [9] and in [10] were 0.0524, -1.86 and 1.12, respectively. Further, the composite Z-score in assay [2] is -0.342 (inactive).
For the compound `CN1C(=O)C2C(C3CC3)C=C3CN(Cc4cccc(Cl)c4)[C@@H]([C@@H](O)Cc4ccccc4)C3C2C1=O` (stereo not given in full), the composite z-score in [1] is 0.363; in assay [3], 0.147; in [4], -0.104; in assay [5] it was 0.225; in assay [6], 1.17; in assay [7], -0.0531. Moreover, the results for the composite z-score in assay [8], in [9] and in assay [10] were 1.3, 0.231 and 1.06, respectively. The composite Z-score in assay [2] is 0.996 (inactive).
Take `CCCCCC1=C2CNC(CC(C)C)(C(=O)OC)C=C2C(C)C1=O` (stereo not given): the composite z-score came to 0.624 in assay [1]; 0.376 in [3]; 0.0453 in assay [4]; 0.495 in [5]; 1.9 in [6]; 0.602 in assay [7]. For the same compound, the composite z-score was 1.18 in assay [8], -0.861 in assay [9] and 0.232 in assay [10]. Moreover, in [2], the composite Z-score was -0.378 (inactive).
For `CC(=O)c1ccc(C(O)C2C=CC3C(=O)N(c4ccccc4)C(=O)C3N2Nc2ccc(C(C)C)cc2)cc1` (stereo not given), the composite z-score in assay [1] worked out at 0.0031; in assay [3], 0.247; in assay [4] it was 0.216; in [5] it was 0.666; in [6] it was 1.97; in assay [7], 0.463. The composite z-score was 1.13 in assay [8], -0.185 in assay [9] and 1.13 in [10]. Moreover, the composite Z-score in [2] was -0.275 (inactive).
As for `C=C(CCCC)C(=O)CC[C@H](OC(=O)c1ccccc1-c1ccccc1C(=O)O)c1ccc(OCCO)cc1`, the composite z-score in assay [1] is 0.763; in assay [3], 0.184; in assay [4] it was -0.185; in [5], 0.573; in [6], 1.2; in assay [7], -0.0334. For the same compound, the composite z-score turned out to be 0.958 in assay [8], 0.0139 in assay [9] and 0.969 in assay [10]. Further, the composite Z-score in assay [2] was -0.235 (inactive).
On to `COc1ccc([Si](C)(C)[C@@H]2[C@@H](CC(=O)N3Cc4ccccc4C[C@H]3CO)O[C@]3(C(=O)N(Cc4cccc(N5CCOC5=O)c4)c4ccccc43)[C@H]2C)cc1`, for which the composite z-score in assay [1] is -0.699; in assay [3], 0.0016; in assay [4] it was -0.117; in assay [5], 0.038; in assay [6], 0.479; in assay [7] it was 0.333. Besides, the values for the composite z-score in assay [8], in assay [9] and in assay [10] were 1.1, 1.32 and 0.844, respectively. The composite Z-score in [2] is 0.844 (inactive).
